Shown is part of a subset that was picked to be rich in hits.
TTR transcr act = TTR transcription activators in neuroblastoma reporter cells, primary screen, cell-based, luminescence, SH-SY5Y, TTR promoter Gaussia luciferase | AID 1117267, 2014 | 100% = recombinant luciferase protein wells | activation, % at 16.7 µM | 92,000 compounds, 1.3% hits;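 active means activation above the mean of all tested compounds plus 3 SD, cut at about 9.5% in these data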;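 further: cells exposed to compounds for one day before reading; 0% = median of all test compound wells on the plate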
HuH7 TTR inh = TTR promoter reporter inhibitors in hepatoma cells, counter-screen for TTR transcription activator project, cell-based, luminescence, HuH7 hepatoma. shares compounds with TTR transcr act. HuH7 TTR promoter-Gaussia luciferase reporter. inhibition, % at 16.7 µM. 1,100 compounds, 4% hits;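 active means average inhibition above the solvent-only control wells' mean plus 3 SD, cut at about 15% in these data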;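 further: 0% = cells with DMSO only and 100% = cells with inhibitor control FD; inhibitors lower well luminescence so higher value means more inhibition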
TTR up confirm = TTR transcription activators, retest, confirmation, cell-based, luminescence, SH-SY5Y, triplicate | shares compounds with TTR transcr act | SHSY5Y TTR promoter Gaussia luciferase; 100% = purified Lucia enzyme wells, no cells | activation, % at 16.7 µM | 1,100 tested, under 10 active;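 active means mean activation above a set limit taken from the earlier primary screen, cut at about 11% in these data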;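 further: 0% = DMSO-treated cells and 100% = recombinant Lucia luciferase without cells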
An asterisk follows results filed as active.

SMILES	TTR transcr act	others
O=C(Nc1c(C(=O)N2CCCCC2)cnn1-c1ccccc1)c1ccccc1	5
CC(C)(C)[C@@H]1CCC(=O)N(CC[C@H](N=[N+]=[N-])c2ccccc2)CC1	0
N#Cc1cccc(-n2cc(COC(=O)NCCc3ccccc3)nn2)c1	0
O=C(CCCCCN1C(=O)[C@@H]2Cc3ccccc3CN2C1=O)Nc1ccccc1F	11*	HuH7 TTR inh=-13;TTR up confirm=-1
O=S(=O)(c1ccc(CN2CCOCCOCCN(Cc3ccc(S(=O)(=O)C(F)(F)F)cc3)CCOCC2)cc1)C(F)(F)F	-2
COc1cc(C2(c3ccc(O)c(OC)c3)C(=O)N(C)c3ccc(C)cc32)ccc1O	1
Cc1cc(C)c2c(N)c3cccc(C)c3nc2n1	12*	HuH7 TTR inh=-4;TTR up confirm=3
O=C(COc1ccc(-n2cnnn2)cc1)Nc1ccc(F)cc1	6
COCCCNC(=O)/C=C/[C@H]1O[C@@H](n2cnc3c(NC(=O)c4ccccc4)ncnc32)[C@H](O)[C@@H]1O	3
Cc1ccc(SCCN2CCC(O)CCC2=O)cc1 (stereo not drawn)	23*	HuH7 TTR inh=-9;TTR up confirm=0
C=CCn1c(C)cc(C(=O)CSc2nc(N)cc(N)n2)c1C	2
COc1ccc(C2CC(c3ccccc3)=NN2C(=O)CCC(=O)O)cc1 (stereo not drawn)	1
C[C@H]1[C@H](NC(=O)c2ccc(C(C)(C)C)cc2)CC[C@@]23CCCN2C(=O)CCC[C@@H]13	1
COc1ccc2oc(=O)c(C(=O)NCc3ccco3)cc2c1	0
COCCN(C(=O)c1ccc(N(C)S(=O)(=O)c2ccc(C)cc2)cc1)c1c(N)n(CC(C)C)c(=O)[nH]c1=O	9.8*	HuH7 TTR inh=5;TTR up confirm=0
CC1(C)CC(=O)C=C(c2ccc(COC(=O)c3cccc(C(F)(F)F)c3)cc2)C1=O	-1
COc1cccc(C(O)c2nccn2Cc2ccccc2)c1OC (stereo not drawn)	1
Cc1ccc(S(=O)(=O)c2nc(-c3ccco3)oc2SCC(N)=O)cc1	0
Cc1cccc(CSc2nnc(NC(=O)c3ccco3)s2)c1	2
COC(=O)c1cnn(-c2ccc(F)cc2F)c1/C=N/NC(=S)Nc1ccccc1	-1
CC(C)c1ccccc1NC(=O)CCCC(=O)O	1
O=C(CCN1C(=O)c2ccccc2C1=O)Nc1nc2ccccc2s1	-1
CNS(=O)(=O)/C=C/c1ccccc1CCNC(=O)OC(C)(C)C	2
COC(=O)[C@H]1C[C@]2(C(/C=C(\C)CCC=C(C)C)S(=O)(=O)c3ccccc3)c3ccccc3N[C@H]2N1 (stereo partly drawn)	0
O=C(Nc1ccc(F)cc1)OC[C@@H]1CSCCS(=O)(=O)N1	1
SMILES	TTR transcr act	others
CC(C)N1CCc2c(sc(NC(=O)C(F)(F)F)c2-c2nc3ccccc3s2)C1	0
CCn1nc(C)c(CN2CCCC(C(=O)c3cccc(OC(C)C)c3)C2)c1C (stereo not drawn)	-2
CC1Cc2ccccc2N1C(=O)CSc1nnnn1C (stereo not drawn)	6
CCOc1cc(CCNC(=O)c2cc(-c3ccccc3)c(N3CCOCC3)s2)ccc1OC	-2
O=C(OCc1cn(Cc2ccccc2F)nn1)N1CCOCC1	5
COC(=O)[C@H]1[C@@H](C)N(CCc2cc(OC)c(OC)c(OC)c2)C(=O)N[C@H]1c1ccccc1	-1
CCCNC(=O)c1ccc(N2CCC3(CC2)CC(c2ccccc2)=NO3)c(NC(=O)c2ccco2)c1	19*	HuH7 TTR inh=19*;TTR up confirm=-2
COc1cc(F)ccc1Oc1cccc2c1S(=O)(=O)N([C@H](C)c1ccccc1)C[C@@H](COCc1ccccc1)O2	2
N#Cc1c(-c2cccc(Cl)c2)[nH]c(=S)[nH]c1=O	2
COC(=O)c1cnc(Nc2nc(C(N)Cc3ccccc3)cs2)nc1C(F)(F)F (stereo not drawn)	0
CCCCCCC/C=C(\C)[C@@H](O)[C@@H](C)C(=O)N1CCC[C@@H]1C(=O)O[C@H](C(=O)O[C@@H](C)C(=O)O)[C@@H](C)CC	1
Cc1ccc(SCCN2CCN(C)CCC2=O)cc1	0
CC1(C(=O)Nc2ccc3ccccc3c2)CCC(=O)N1CC(F)(F)F (stereo not drawn)	13*	HuH7 TTR inh=-14;TTR up confirm=1
COc1cc(OC)cc(C(C)c2ccc(C)cc2)c1 (stereo not drawn)	1

Screening results: PubChem BioAssay, The Scripps Research Institute Molecular Screening Center
